Bioassay records from PubChem BioAssay.
TRHR agonist-1: qHTS for Small Molecule Agonists and Allosteric Enhancers of Human TRH Receptor: Primary Screen for Agonists; Thyrotropin-releasing hormone receptor (Homo sapiens), P34981; TRHR cells, calcium flux fluo-8, FDSS agonist mode; activation, % at 2 µM; 360,000 compounds, 0.18% hits; AID 493084, 2011; in the data active = activation above about 30%
Target sequence (P34981 whole entry, looked up): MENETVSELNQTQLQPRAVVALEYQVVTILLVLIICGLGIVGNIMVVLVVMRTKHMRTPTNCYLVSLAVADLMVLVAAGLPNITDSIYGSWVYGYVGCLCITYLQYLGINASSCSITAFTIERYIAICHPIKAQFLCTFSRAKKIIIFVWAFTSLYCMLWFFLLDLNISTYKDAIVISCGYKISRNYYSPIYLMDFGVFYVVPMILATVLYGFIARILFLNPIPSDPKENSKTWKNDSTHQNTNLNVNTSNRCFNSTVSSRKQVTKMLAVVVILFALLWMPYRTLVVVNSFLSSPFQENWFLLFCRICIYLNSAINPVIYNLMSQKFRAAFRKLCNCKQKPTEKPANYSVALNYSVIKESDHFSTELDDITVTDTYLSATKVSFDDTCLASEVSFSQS
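Read-out: compound-evoked intracellular calcium rise in TRHR cells, fluo-8 dye, kinetic FDSS fluorescence at 1 s/cycle following a 10-cycle baseline. Cells cultured overnight before dye loading (30 min–1.5 h, RT).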
TRPML1 agonist: qHTS for Agonists of the Human Mucolipin Transient Receptor Potential 1 (TRPML1) | Mucolipin-1 (Homo sapiens), Q9GZU1 | TRPML1-expressing cells, Ca2+ dye fluorescence, FDSS | activation, % (no concentration beside the values) | 410,000 compounds, 0.12% hits | AID 624414, 2012; in the data active = activation above about 50%; inconclusive = mostly about 30% to 49%
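Calcium fluorescence on an FDSS kinetic reader gave the read-out. Tet-induced TRPML1-DL cells were plated overnight, dye-loaded (Ca8 with quencher, 45-90 min, room temperature, dark), then read 110 s after compound addition, and again 110 s after 4uM final 54-4 (EC80).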
hERG WT inh: qHTS for Inhibitors of KCHN2 3.1: Wildtype qHTS. U2OS, BacMam KCNH2, thallium flux FluxOr; hits give low values. activity change, % at 1.84 µM. 340,000 compounds, 0.37% hits. AID 720551, 2013;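 active = maximum activity change below -70%; inconclusive = maximum activity change between -70% and -50%; inactive = maximum activity change above -50%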
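U2OS cells transduced with wild-type KCNH2 virus are loaded with FluxOr dye for 45 min, and thallium flux is measured in kinetic reads before and after stimulation buffer. Rate constants are normalized to DMSO controls.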
KCNH2 3.1 inh: qHTS for Inhibitors of KCHN2 3.1: Mutant qHTS; U2OS KCNH2 3.1, thallium flux FluxOr; hits give low values; activity change, % (tested at about 1.8 µM); 340,000 compounds, 0.95% hits;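 active = maximum activity change below -70%; inconclusive = maximum activity change from -70% to -50%; inactive = maximum activity change above -50%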;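 note: thallium influx rate constant from kinetic fluorescence after stimulation buffer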
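Thallium flux read-out: FluxOr dye with Red40 quencher in HBSS/HEPES, 45 min at RT. Rate constants from kinetic reads were normalized to positive and negative DMSO controls. Cells: U2OS virally expressing the 3.1 isoform.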
TRHR enhancer-1: qHTS for Small Molecule Agonists and Allosteric Enhancers of Human TRH Receptor: Primary Screen for Enhancers; AID 493056, 2011; enhancement, % at 2 µM; 360,000 compounds, 0.66% hits; Thyrotropin-releasing hormone receptor (Homo sapiens), P34981; TRHR cells, fluo-8 calcium fluorescence, EC20 TRH enhancement; in the data active = enhancement above about 30%
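TRHR-expressing cells loaded with fluo-8 calcium dye were read kinetically (ex 480/em 530) during compound addition, then stimulated with an EC20 of TRH (10 nM final). Enhancement of the Gq-mediated intracellular calcium response was scored.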
TRPML1 blocker: qHTS for Inhibitors of the Human Mucolipin Transient Receptor Potential 1 (TRPML1); Mucolipin-1 (Homo sapiens), Q9GZU1; TRPML1-inducible cells, Ca2+ dye fluorescence, FDSS; hits give low values; inhibition of EC80 agonist-evoked calcium signal; activity change, negative = inhibition, % (no concentration beside the values); 390,000 compounds, 0.02% hits; AID 624415, 2012; in the data active = activity change below about -50%; inconclusive = between about -30% and that limit;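 note: stimulus is agonist 54-4 at its EC80 concentration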
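TRPML1-DL cells, Tet-induced overnight (~16 h, 37 °C) at 1,500 cells/well, were loaded with Ca8 no-wash dye plus quencher for 45-90 min at room temperature. Compounds were pinned during FDSS kinetic reading; agonist 54-4 at EC80 (4 uM final) then added.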
TRHR enhancer-2: qHTS for Small Molecule Agonists and Allosteric Enhancers of Human TRH Receptor: Confirmation Screen for Enhancers | AID 493076, 2011 | shares compounds with TRHR enhancer-1 | activity change, negative = inhibition, % at 46.1 µM | TRH receptor cell assay, enhancer confirmation qHTS | 970 tested, under 10 active;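 note: compound effect scored on response to added TRH at EC20 of 10 nM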
TRHR agonist-2: qHTS for Small Molecule Agonists and Allosteric Enhancers of Human TRH Receptor: Confirmation Screen for Agonists; AID 493078, 2011; TRHR-expressing cells, agonist activation read-out; Potency, µM (highest dose often 46.1 µM), actives largely listed as activators; 970 compounds, 8% hits; shares compounds with TRHR enhancer-1; note: nearly all actives have a fitted effect of over 75% in size
Of the large screens only hits and unclear results are named; the others gave an inactive call (follow-up assays come after a bar, where shown); ! = not confirmed by another sample. In the library only some 1.7% were active in any assay of this set; here they are far more common. Unless noted, calls come from the whole dose curve; as a rule, active = well fitted curve in the direction sought with a large enough effect; inconclusive = small, poorly fitted or top-dose-only effect, or another doubt; inactive = no such curve, though single readings can be large; an effect the other way counts as inactive or inconclusive.

O=c1oc2ccccc2cc1-c1nc(-c2ccccc2)no1	none
Cc1ccc(S(=O)(=O)N2CCN(CC(=O)Nc3ccc4c(c3)CCC4)CC2)cc1C	TRHR enhancer-1 44 | TRHR enhancer-2 inactive | TRHR agonist-2 inactive
COc1cccc(OCC(O)CN2CCN(c3ccc(F)cc3)CC2)c1 (centres undefined)	none
COc1cc(CNCc2ccccn2)ccc1OCC(=O)NC1CCCCC1	TRHR enhancer-1 45 | TRHR enhancer-2 inactive | TRHR agonist-2 inactive
Cn1c(-c2cccc(F)c2)nc2c1c(=O)[nH]c(=O)n2Cc1ccccc1	TRHR enhancer-1 49 | TRHR enhancer-2 inactive | TRHR agonist-2 inactive
Cc1cccc(NC(=O)CSc2nc3ccccc3nc2N2CCCC2)c1C	none
O=C(Nc1ccccc1)c1ccc(-c2ccc(Br)cc2)o1	none
Cc1ccc(NC(=O)Cn2cnc([N+](=O)[O-])c2)cc1C	none
COC(=O)c1ccccc1NC(=O)CCCn1nc([N+](=O)[O-])c(Br)c1C	none | TRHR enhancer-2 inactive | TRHR agonist-2 inactive
Cc1ccc(N2CCN(C(=O)c3cc(C(=O)c4ccccc4C)c[nH]3)CC2)c(C)c1	TRHR enhancer-1 86 | TRHR enhancer-2 inactive | TRHR agonist-2 inactive
COc1ccc(/C=C(\NC(=O)c2ccc(C)cc2)C(=O)N2CCCCC2)cc1	none
COc1ccc(S(=O)(=O)N(C)c2ccc(C(=O)N3CCCCC3)cc2)cc1OC	none
CC(=O)c1cccc(OCCCOc2cccc3cccnc23)c1	none
CCN(CC)C(=O)CN1C(=O)COc2ccc(S(=O)(=O)N3CCOCC3)cc21	none (no result: hERG WT inh, KCNH2 3.1 inh)
COc1ccccc1C/C(N)=N/OC(=O)c1cccs1	TRHR enhancer-1 47 | TRHR enhancer-2 inactive | TRHR agonist-2 inactive
CCc1cc(C(=O)N2CCCC(CCC(=O)N3CCN(c4ccccn4)CC3)C2)no1 (centres undefined)	TRHR enhancer-1 42 | TRHR enhancer-2 inactive | TRHR agonist-2 inactive
CN1/C(=C\C(=S)NC(=O)c2ccc([N+](=O)[O-])cc2)C(C)(C)c2ccccc21	TRHR enhancer-1 48 | TRHR enhancer-2 inactive | TRHR agonist-2 inactive
COC(=O)C1=C(C)N(C)C(=O)/C1=C\c1cccs1	none
CCN(CC)c1nc2c(s1)C(=O)NCCC2	TRHR enhancer-1 51 | TRHR enhancer-2 inactive | TRHR agonist-2 inactive
Cc1ccccc1NS(=O)(=O)c1ccc(C(=O)NCC2(N3CCOCC3)CCCCC2)cc1	none (no result: TRHR agonist-1, TRHR enhancer-1)
CCOC(=O)C1CCCN(c2c(Nc3ccc(C)c(C)c3)c(=O)c2=O)C1 (centres undefined)	TRHR enhancer-1 57 | TRHR enhancer-2 inactive | TRHR agonist-2 inactive
CCc1ccc(NC(=O)C[n+]2cc(-c3ccc(C)cc3)n3c2CCC3)cc1	TRHR enhancer-1 42 | TRHR enhancer-2 inactive | TRHR agonist-2 inactive
COc1cc(CN2CCN(C(c3ccccc3)c3ccccc3)CC2)cc(OC)c1OC	KCNH2 3.1 inh inconclusive
CCOc1ccc(-c2csc3ncn(-c4ccc(OC)cc4)c(=O)c23)cc1	TRHR enhancer-1 44 | TRHR enhancer-2 inactive | TRHR agonist-2 inactive
CCOC(=O)C1(Cc2ccccc2)CCCN(S(=O)(=O)N(C)C)C1 (centres undefined)	none
CCOC(=O)c1c(C)n(-c2ccccc2)c2ccc(O)cc12	TRHR enhancer-1 46 | TRHR enhancer-2 inactive | TRHR agonist-2 inactive
COc1ccc(Nc2nc(N)c([N+](=O)[O-])c(N3CCN(C)CC3)n2)cc1	TRHR enhancer-1 46 | TRHR enhancer-2 inactive | TRHR agonist-2 inactive
NC(=O)CC(NC(=O)c1ccccc1)c1ccc(NC2CCN(Cc3ccccc3)CC2)c([N+](=O)[O-])c1 (centres undefined)	none
C=CCN(C(=O)CSc1nc2[nH]ncc2c(=O)n1-c1ccccc1OC)c1ccccc1	TRHR agonist-1 31 | TRHR enhancer-2 inactive | TRHR agonist-2 inactive
CCN(CC(=O)Nc1ccc(OC)cc1)CC(=O)Nc1sc2c(c1C(=O)OC)CCCC2	none
CN(CC(=O)N1CCCCC1)S(=O)(=O)c1ccc(Cl)cc1	none
O=C(c1ccc2c(c1)OCO2)C1CCCN(C(=O)c2cnn(Cc3ccccc3)c2)C1 (centres undefined)	TRHR enhancer-1 41 | TRHR enhancer-2 inactive | TRHR agonist-2 inactive
COc1ccc(Nc2nc(N)c([N+](=O)[O-])c(N3CCCC3)n2)cc1	none
Cc1cccc(C)c1NC(=O)/C(C#N)=C/c1ccc(-c2ccc(C(=O)O)cc2)o1	none
O=[N+]([O-])c1cccc(N=Cc2sc3ccccc3c2O)c1	TRHR enhancer-1 43 (no result: TRPML1 agonist, hERG WT inh, KCNH2 3.1 inh, TRPML1 blocker) | TRHR enhancer-2 inactive | TRHR agonist-2 inactive
CC(C)c1cc(C(=O)N2CCCC(CCC(=O)N3CCN(c4ccccn4)CC3)C2)no1 (centres undefined)	none
CCOc1ccc(-n2c(C)nc3cc(C(=O)NCCN4CCOCC4)ccc32)cc1	none
CCCCCCCCCC[n+]1cc(Br)cc(Br)c1	none (no result: TRHR agonist-1, hERG WT inh, KCNH2 3.1 inh, TRHR enhancer-1, TRPML1 blocker)
COc1cccc(C2=CC(c3ccccc3F)n3ncc(C(=O)Nc4ccc(F)cc4)c3N2)c1 (centres undefined)	none (no result: hERG WT inh, KCNH2 3.1 inh)
CC(Sc1nnc(-c2cccnc2)n1C)C(=O)N1CCOCC1 (centres undefined)	none
COc1ccc(NC(=O)CSc2ccc3c4c(cccc24)C(=O)c2ccccc2-3)cc1	none (no result: TRHR agonist-1, TRHR enhancer-1)
CS/C(=C\[N+](=O)[O-])Nc1ccc(OC(F)(F)F)cc1	TRHR enhancer-1 43 | TRHR enhancer-2 inactive | TRHR agonist-2 inconclusive
O=C(Cn1cnc([N+](=O)[O-])c1)NCCc1ccccc1	none
